# Screens from PubChem.
# Rows were chosen to be rich in hits. Some 6.1% of all compounds tested hit in one or more screens of this group.
# D1 agonist = Allosteric Agonists of the Human D1 Dopamine Receptor: qHTS; D(1A) dopamine receptor (Homo sapiens), P21728; AID 504660, 2011; activation, % at 2 µM; actives 1% (n = 360,000); HEK293 T-REx D1 cells, calcium flux, agonist mode; in the data active means activation above about 30%
#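 Inducible HEK293 T-REx D1 cells, force-coupled to calcium signalling, were plated at 4000 cells/well with tetracycline and held overnight at 30 C. After no-wash calcium dye loading, compound-evoked calcium rise over 180 s flagged agonists.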
# D1 PAM = Potentiators of Human D1 Dopamine Receptor: qHTS; D(1A) dopamine receptor (Homo sapiens), P21728; HEK293 TREx D1 cells, calcium flux, dopamine EC20 potentiation; potentiation, % at 10 µM; actives 0.036% (n = 360,000); AID 504651, 2011; in the data active means potentiation above about 30%
# ERG-DNA inh = qHTS for Small Molecule Inhibitors of the ERG Ets/DNA interaction; Transcriptional regulator ERG (Homo sapiens), P11308; fluorescence polarization, His-ERG Ets domain / labelled DNA; actives 0.028% (n = 370,000); AID 624246, 2012; Potency, µM (top dose mostly 76.9 µM), hits mostly inhibitors; active means well fitted inhibition curve with a large enough effect in the polarisation, with a control signal flat; inconclusive means small, poorly fitted or top-dose-only effect, or effect the other way, or a change in a side signal; inactive means no such curve, though single readings can be large or run the other way; the % refers to the polarisation;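 further: polarization taken with two DNA probes labelled with fluorescein and Texas red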
# Target sequence (P11308 whole entry, looked up, the tested form may be a part): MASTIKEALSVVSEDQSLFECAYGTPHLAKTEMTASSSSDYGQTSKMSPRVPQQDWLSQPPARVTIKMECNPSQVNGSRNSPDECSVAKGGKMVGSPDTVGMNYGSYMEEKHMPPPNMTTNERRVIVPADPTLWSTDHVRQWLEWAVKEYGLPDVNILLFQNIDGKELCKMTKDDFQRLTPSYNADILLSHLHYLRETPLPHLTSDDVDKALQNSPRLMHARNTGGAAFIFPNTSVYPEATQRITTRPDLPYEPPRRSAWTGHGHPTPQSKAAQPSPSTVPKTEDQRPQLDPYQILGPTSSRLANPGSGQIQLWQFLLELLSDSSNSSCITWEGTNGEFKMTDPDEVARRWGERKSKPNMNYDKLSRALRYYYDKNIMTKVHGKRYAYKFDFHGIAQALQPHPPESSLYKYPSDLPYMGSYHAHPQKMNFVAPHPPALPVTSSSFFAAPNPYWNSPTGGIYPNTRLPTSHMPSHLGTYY
#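 His-tagged ERG Ets domain (1 uM in the protein solution; 300mM KCl, 50mM Tris-HCl, 1mM EDTA, 1mM DTT, pH 7.5) received compound, then a probe mix of 5 nM fluorescein-DNA and 100nM Texas-615-DNA. Fluorescence polarization was read for both dyes.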
# DRD3 agonist = qHTS of D3 Dopamine Receptor Agonist: qHTS. D3R DiscoveRx beta-arrestin cells, luminescence, 90 min. max activation, %. actives 0.58% (n = 410,000). AID 652048, 2013; in the data active means max activation above about 30%
#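 Agonist mode: compounds and dopamine controls were applied to plated cells for 90 min at 37 degrees C after an overnight attachment at 1500 cells/well. Luminescent read-out followed 30 - 60 minutes at room temperature with DiscoveRx detection reagent.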
# D1 antag = Antagonist of Human D 1 Dopamine Receptor: qHTS; actives 3.2% (n = 360,000); HEK293 TREx D1 cells, calcium flux, dopamine EC80; hits give low values; activity change, negative = inhibition, % at 10 µM; in the data active means activity change below about -30%
#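 Compound effects on dopamine-evoked calcium signalling were measured in tetracycline-induced HEK293 Trex D1 cells. Dopamine at EC80 followed a 180 s compound pre-read, and fluorescence was tracked kinetically for 180 s more.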
# DRD3 antagonist = qHTS of D3 Dopamine Receptor Antagonist: qHTS; D(3) dopamine receptor (Homo sapiens), P35462; D3R cells, DiscoveRx beta-arrestin luminescence, antagonist mode; hits give low values; max response, negative = inhibition, %; actives 2.5% (n = 360,000); AID 652054, 2013; in the data active means max response below about -50%; inconclusive means no clear call, values can overlap the other calls
#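 Cells plated overnight at 1500 cells/well, then exposed to library compounds with dopamine controls for 90 minutes at 37 degrees C. DiscoveRx reagent added for 30–60 minutes at room temperature; luminescence read, quantitative HTS format.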
# Numbers stand for hits; – = inactive; ? = inconclusive; · = no result shown.
SMILES,D1 agonist,D1 PAM,ERG-DNA inh,DRD3 agonist,D1 antag,DRD3 antagonist
Cc1ccc(C(=O)Nc2ccc3c(c2)CCC3)cc1,–,–,–,–,–,–
CCCN1CCN(C(=O)Cn2c(-c3cccs3)cc3ccccc32)CC1,–,–,–,–,–,·
Cc1nc2c(-c3ccccc3)c(C)nn2c(C)c1CCC(=O)NCc1ccco1,–,–,–,–,-43,–
CCc1cc2c3c([nH]c2cc1S(=O)(=O)N1CCC2(CC1)OCCO2)CCCC3=O,–,–,–,–,–,–
CCOC(=O)N1CCN(C(=S)NC(=O)C23CC4CC(CC(C4)C2)C3)CC1,–,–,–,–,–,–
Cc1cc(C)cc(N(CCC#N)C(=O)CSC2=Nc3ccccc3C3CC=NN23)c1 (stereo unspecified),–,–,–,–,–,–
CCCC(=O)NNC(=O)CCC(=O)Nc1ccccc1Cl,–,–,–,–,–,–
O=C1/C(=C/c2cccs2)Cc2ccccc21,–,–,–,–,–,–
COc1ccccc1N1CCN(CC(=O)c2ccc3ccn(C(C)=O)c3c2)CC1,–,·,–,–,-76,?
COCCn1c(SCC(=O)Nc2cccc(OC)c2)nnc1-c1ccc(Cl)cc1,–,–,·,–,–,–
Fc1cccc(NC(=S)NC2CCCCCCC2)c1,–,–,–,–,–,–
COc1ccc(CN2CCCC(C(=O)Nc3cccc(-n4cccn4)c3)C2)cc1 (stereo unspecified),–,–,–,–,-53,–
Cc1noc(C)c1COc1ccc(C(=O)NCC2CCCO2)cc1 (stereo unspecified),–,–,–,–,–,-52
Cn1c(=O)c2c(nc(SCC(=O)NCc3ccc4c(c3)OCO4)n2Cc2ccccc2)n(C)c1=O,–,–,–,–,–,–
CCCCN1CC(=O)N2[C@H]3c4cc(Cl)ccc4OC[C@@H]3[C@H](c3ccccc3)[C@]2(C)C1=O,–,–,–,–,·,–
Cn1cc(/C=C2/SC(=O)N(CC(=O)Nc3ccc4c(c3)OCO4)C2=O)c2ccccc21,·,·,·,–,·,-84
CCc1ccc(NC(=O)CN2C(=O)CC(C)S(=O)(=O)c3ccccc32)cc1 (stereo unspecified),–,–,–,–,-32.1,–
COc1cc(S(=O)(=O)N2CCN(Cc3cccs3)CC2)ccc1NC(C)=O,–,·,–,–,–,–
CC1CCCN(CCCOc2ccc(Br)cc2Cl)C1 (stereo unspecified),–,–,–,–,–,-77
OC(COCC1COc2ccccc2O1)CN1CCN(c2ccccc2F)CC1 (stereo unspecified),–,–,–,–,–,?
C=CCN(CC=C)Cc1c(O)ccc2c1oc(=O)c1ccccc12,·,·,·,–,·,-62.5
Cc1cc(C(=O)NN=C2CCCCCCC2)c2ccccc2n1,–,–,–,–,–,–
Cc1cccc(C)c1NC(=O)CN1CCC(Cc2ccccc2)CC1,·,·,·,–,·,-69
O=C(Nc1ccon1)c1ccc(Cl)c(S(=O)(=O)N2CCCCC2)c1,–,–,–,–,–,–
O=C(O)c1cccc(N2C(=O)C=CC2=O)c1,·,·,·,–,·,–
SMILES,D1 agonist,D1 PAM,ERG-DNA inh,DRD3 agonist,D1 antag,DRD3 antagonist
Cc1ccsc1C(=O)OCC(=O)NCc1ccc(Cl)cc1,–,–,–,–,–,–
COc1ccc(OCCNc2cc(N3CCCCC3)ccc2[N+](=O)[O-])cc1,–,–,–,–,–,–
CCN(CC)c1ccc(/C=N/N2CCN(Cc3ccc(C)cc3)CC2)c(O)c1,–,–,–,–,–,-59
CCOC(=O)c1cnc2ccc(C(=O)OC)cc2c1Nc1ccc(N2CCOCC2)cc1,–,–,?,–,–,·
N=c1c2c3c(sc2ncn1Cc1ccco1)CCCCC3,–,–,–,–,-35,–
COc1cc(NS(=O)(=O)c2ccc(NC(=O)Cc3ccccc3)cc2)nc(OC)n1,–,–,–,–,–,–
O=S(=O)(NCc1cccs1)c1cccc2cccnc12,–,–,–,–,–,–
COc1ccc(/C=C/C(=O)NC(=S)N2CCOCC2)cc1,–,–,–,–,–,–
O=C(Cc1ccc(Cl)cc1)Nc1ccc2nn(-c3ccccc3)nc2c1,–,–,–,–,–,·
COc1ccc(C2N(C(C)=O)CCCN2S(=O)(=O)c2ccc(C)cc2)cc1 (stereo unspecified),–,–,–,–,–,–
CC(C)CN(CCNC(=O)c1cn(C)c2ccc(S(=O)(=O)N3CCOCC3)cc2c1=O)CC(C)C,–,–,–,–,–,·
CC(=O)Nc1ccc(S(=O)(=O)NCCC(=O)Nc2cc(C)ccn2)cc1,–,–,–,–,–,–
COc1ccccc1NC(=O)N(Cc1cccs1)Cc1cc2cc3c(cc2[nH]c1=O)OCO3,–,–,·,–,-34,–
CCCn1cc(S(=O)(=O)c2ccccc2)c(=O)c2cc(OC)c(OC)cc21,–,–,–,–,–,–
CN(CC(=O)Nc1ccc(S(=O)(=O)N2CCCC2)cc1)Cc1c(F)cccc1Cl,–,–,–,–,-32,–
Cc1ccc(SCCNC(=O)/C=C/c2ccc([N+](=O)[O-])cc2)cc1,–,–,–,–,–,–
Cc1nn(Cc2ccc([N+](=O)[O-])cc2)c(=O)n1-c1c(F)cccc1F,–,–,–,–,–,-61
CC1Nc2ncnc(N3CCN(c4ccccc4)CC3)c2N(Cc2ccc(Br)cc2)C1=O (stereo unspecified),–,–,–,–,–,-156.2
CN1CCN(c2nc(Nc3cccc(C(F)(F)F)c3)nc(N3CCOCC3)n2)CC1,–,–,–,–,–,-98
NC(=O)CSc1nnc2sc3ccccc3n12,–,32,–,–,–,–
COc1cc(/C=N/N2CCN(Cc3ccc(C)cc3)CC2)cc(OC)c1O,–,–,–,–,–,-79
c1ccc(-c2ccc(OCCCNC3CCCC3)cc2)cc1,41,–,–,–,-37,–
COc1ccccc1CCNC(=O)C(=O)NCC(c1cccs1)S(=O)(=O)c1ccccc1 (stereo unspecified),–,–,–,–,–,·
O=C(NCc1ccccc1)c1csc2c1CCCCC2,–,–,–,–,–,–
Cc1noc(NS(=O)(=O)c2ccc(NC(=O)c3ccc(Br)o3)cc2)c1C,–,–,–,–,–,-72
CCc1ccc(CN2CCC(n3nccc3NC(=O)C3CCCC3)CC2)cc1,–,32,–,–,–,–
O=C(Nc1ccc(Cl)c(Cl)c1)c1ccc(Cn2cc(Cl)cn2)cc1,34,–,–,–,–,–
COc1ccc(/C=C/C(=O)NC(=S)N2CCN(c3ccccc3OC)CC2)cc1,–,–,–,–,–,-50
